This is a sample that favours compounds with a hit; in the whole collection about 11% have one here.
RORg inh: ROR gamma (mouse) transcription inhibition | Drosophila S2 Gal4-RORgamma UAS-luciferase reporter, 20 h | Potency, µM (top dose mostly 53.6 µM), without a hit: at the top dose activity change, negative = inhibition, most hits filed as inhibitors | actives 5.4% (n = 310,000) | AID 2551; also: potency is read from the fitted curve at half-maximal effect; % is scaled to controls: 0 for no effect and ±100 for the full control effect; nearly all actives have a fitted effect of over 60% in size
Target sequence (P51450 whole entry, looked up, the tested form may be a part): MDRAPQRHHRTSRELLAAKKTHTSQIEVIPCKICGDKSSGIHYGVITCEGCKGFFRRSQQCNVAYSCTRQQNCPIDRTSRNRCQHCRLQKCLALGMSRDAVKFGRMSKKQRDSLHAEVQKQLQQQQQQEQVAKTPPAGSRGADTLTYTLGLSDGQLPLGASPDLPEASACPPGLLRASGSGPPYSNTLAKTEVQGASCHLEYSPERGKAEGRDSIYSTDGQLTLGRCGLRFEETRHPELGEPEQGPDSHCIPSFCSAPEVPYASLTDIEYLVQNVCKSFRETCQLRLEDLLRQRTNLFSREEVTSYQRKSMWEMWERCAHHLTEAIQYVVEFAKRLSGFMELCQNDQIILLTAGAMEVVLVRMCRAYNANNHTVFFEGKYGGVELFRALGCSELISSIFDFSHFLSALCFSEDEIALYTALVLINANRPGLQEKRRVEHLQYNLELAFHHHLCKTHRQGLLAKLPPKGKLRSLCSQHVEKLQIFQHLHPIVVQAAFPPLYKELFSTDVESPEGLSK
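ROR gamma transcriptional activity was tracked as Gal4-UAS luciferase output in stably transfected Drosophila Schneider cells, with compound added 1 hr before 700 uM copper sulfate induction and a 20 hr ambient-temperature incubation.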
SW480 rereplic: inducers of DNA re-replication in SW480 colon cancer cells. actives 1.8% (n = 340,000). SW480 DNA re-replication, Hoechst DNA content imaging, 48 h. Potency, µM (doses to about 46.1 µM), without a hit: top-dose re-replication activation, actives largely listed as activators; also: potency is read from the fitted curve at half-maximal effect; % of control where 0% means no effect; nearly all actives have a fitted effect of over 55% in size
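Compounds, transferred as 23 nL by pin tool, were incubated with cells for 48 hr; DNA content per nucleus was then quantified by Hoechst staining and fluorescence plate imaging.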
Gal4-VP16 FLuc: counter-screen for ROR gamma inhibitors: Gal4-VP16 reporter; Drosophila S2 Gal4-VP16 UAS-luciferase, luminescence, 20 h; Potency, µM (series often up to 53.6 µM), without a hit: top-dose activity, negative = inhibition, usual class: inhibitors; actives 3.5% (n = 310,000); AID 2546;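 also: Gal4-VP16 expression switched on by copper sulfate through the metallothionein promoter; potency is read from the fitted curve at half-maximal effect; % is scaled to controls: 0 for no effect and ±100 for the full control effect; nearly all actives have a fitted effect of over 50% in size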
MCF10A rerep: DNA re-replication induction in MCF 10a cells | MCF 10A DNA re-replication, Hoechst nuclear intensity, 48 h | Potency, µM (doses to about 46.1 µM), for inactives: at the highest dose activity, positive = re-replication, most hits filed as activators | actives 2.9% (n = 350,000) | AID 624296; also: potency is read from the fitted curve at half-maximal effect; % of control where 0% means no effect; nearly all actives have a fitted effect of over 50% in size
IL1B secr inh: inhibitors of inflammasome signaling (IL-1 beta secretion); THP-1 LPS/ATP IL-1B secretion, AlphaLISA, 16 h; stronger effect = lower value; activity change, % at 57.5 µM; actives 4.7% (n = 360,000); AID 743279; in the data active = activity change below about -50%; inconclusive = mostly about -30% to -49%; also: % is scaled to controls: 0 for no effect and ±100 for the full control effect
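THP-1 cells pretreated 1 hr with compounds (up to 57.5 uM final), then stimulated with LPS (250 ng/mL final) plus ATP (1.25 mM final); secreted IL-1B measured by AlphaLISA after 16 hr, decreased signal indicating inhibition.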
Numbers without * were called inactive; i = inactive; u = inconclusive; x = no result given; [ ] = dose if it differs, or a comment. Unless noted, calls follow the shape of the dose curve; as a rule, active = well fitted curve in the direction sought with a large enough effect; inconclusive = small, poorly fitted or top-dose-only effect, or another doubt; inactive = no such curve, though single readings can be large; an effect the other way counts as inactive or inconclusive.

SMILES | RORg inh | SW480 rereplic | Gal4-VP16 FLuc | MCF10A rerep | IL1B secr inh
Cc1ccc(NC(=S)NC2CCCCC2)cc1S(=O)(=O)N(C)C | 13µM* | 9%[1.84 µM] | u | 0% | 0
CC(C)(C)OC(=O)N[C@@H](Cc1ccccc1)c1nnc(S(=O)(=O)Cc2cccc(F)c2)o1 | 4.5µM* | u | 4.5µM* | u | -80*
Cc1ccc(/C=N/NC(=O)c2ccncc2)s1 | 7.1µM* | -8% | u | -5% | 22
CC(C)NS(=O)(=O)c1ccc(NCCCn2ccnc2)c([N+](=O)[O-])c1 | 4% | 0% | -5% | 20% | 10
COc1ccc(C(=O)Nc2nnc(C3=COCCO3)o2)cc1OC | 1.6µM* | -4% | 1.8µM* | 3% | i
Cc1cc(C)c(C(=O)c2cccs2)c(C)c1 | x | -21% | x | -5% | -1
COc1ccc(S(=O)(=O)Nc2ccc3c(c2)C(=O)N([C@H](C)CO)C[C@H](C)[C@@H](CN(C)C(=O)NC2CCCCC2)O3)cc1 | x | -3% | x | 0% | -10
Cc1ccc(NC(=O)/C=C/c2ccc(Cl)cc2)nc1 | 2% | 13% | 8% | -4% | -14
CCCCN1C(=O)C(CC(=O)NCCCCc2ccccc2)CC(C(=O)N2CCCCCC2)=C1C (stereo not given) | x | x | x | x | 0
COc1ccc(O[C@H]2C=C[C@@H](c3ccccc3)O[C@H]2CO/N=C(/C)CCC(=O)OC[C@@H]2O[C@H](c3ccccc3)C=C[C@@H]2Oc2ccc(OC)cc2)cc1 | 26%[10 µM] | x | -3%[10 µM] | x | x
N#C/C(=C\c1c(F)cccc1Cl)c1nn(-c2ccccc2)c(-n2cccc2)c1C#N | 18% | -46% | 1% | u | x
Cc1ccc2nc3c(cc(C(=O)NCc4ccccc4)c(=N)n3CCCn3ccnc3)c(=O)n2c1 | x | 5.2µM* | x | 8.2µM* | u
CC(C)(C)c1ccc(C(=O)N2CCCC2c2cccs2)cc1 (stereo not given) | u | 3% | -7% | 30% | -99*
CCN1CCC(CN2CCNC2=S)CC1 | x | 16µM* | x | -14% | 10
O=C(NC(Cc1cc(=O)[nH]c2ccccc12)C(=O)O)c1ccc(Cl)cc1 (stereo not given) | 14% | -6% | -1% | 0% | x
COc1ccc(/C(C)=N/NC(=O)c2ccc(CSc3cccc4cccnc34)cc2)cc1OC | 16µM* | 3% | 20% | 22% | -16
CCOC(=O)C1(Cc2ccccc2Cl)CCN(Cc2csc(C(C)=O)c2)CC1 | 20% | 2% | -13% | 10% | -65*
O=C(CSc1n[nH]c(-c2ccccn2)n1)Nc1ccccc1F | 3.5µM* | u | 5µM* | 16% | 54
CCC1C(=O)C(CC)C(c2ccccc2)NC1c1ccccc1 (stereo not given) | 0.28µM* | 20% | 1% | u | 22
Cc1ccc2nc(SCC(=O)N3CCCCC3)nc(=O)n2c1 | x | u | x | 14% | -4
CC(=O)c1cccc(OCC(=O)N(C)CC(=O)NCc2ccco2)c1 | x | -4% | x | -2% | 0
CCN(CC)CC(O)c1ccc2ccc3ccc(O)cc3c2c1 (stereo not given) | x | u | x | 5% | -61*
Cc1ccc(NC(=S)NCc2ccccc2)c(C)c1 | 5µM* | 0%[9.22 µM] | 7.1µM* | -7% | -14
O=C(Nc1nc(NC(=O)c2ccco2)n(-c2ccccc2)n1)c1ccccc1 | 0.89µM* | -4% | 1.3µM* | u | 94
COc1cc(OC)cc(C(=O)/C=C2\Sc3ccccc3N2C)c1 | 11% | u | -7% | u | -26
Cc1nc(SCC(=O)NCc2ccco2)nc(C)c1C | 7.1µM* | 0% | -4% | -2% | 14

Source: PubChem (National Center for Advancing Translational Sciences (NCATS))
